Inconclusive results are not listed. A call without a number means that no potency is given here. The source made the active and inactive calls. The call rests on the fitted dose curve; in most records, active means well fitted cell-killing curve with a large enough effect; inconclusive means small, poorly fitted or top-dose-only effect; inactive means flat fitted curve, though single readings scatter.
Potency means the concentration at half of the fitted maximal effect.

The assay in a line: Vero-766 cells viability qHTS against the NCATS CANVASS Library: Counterscreen for Zika virus inhibition assay (AID 1347394). Further: nearly all actives have a fitted effect of over 60% in size. The note with it: Vero 766 viability, CellTiter-Glo luminescence, 72 h; series mostly up to 46.1 µM. From the text:
Natural products and their derivatives continue to be wellsprings of nascent therapeutic potential. However, many laboratories have limited resources for biological evaluation, leaving their previously isolated or synthesized compounds largely or completely untested. To address this issue, the Canvass library of natural products was assembled (https://tripod.nih.gov/canvass), in collaboration with academic and industry researchers, for quantitative high-throughput screening (qHTS) across a diverse set of cell-based and biochemical assays. The pure (>85% purity by liquid chromatography/mass spectrometry [LC/MS]) Canvass library of 346 natural products were submitted by 45 academic laboratories and companies around the world. We collected pure natural products to circumvent deconvolution and structure elucidation due to time and resource limitations. The library was formatted into 1536-well plates and evaluated in 50 qHTS (in an 11-pnt concentration series) bioassays with broad scope of disease-relevant mechanisms. The resulting data set from 50 different assays was then systematically analyzed to identify overall trends and specific natural products with interesting biological activities. Reported herein are the results of each individual qHTS and their corresponding assay protocol. The vero cell viability assay was performed in the absence of Zika virus utilizing Cell Titer Glo to eliminate toxic compounds. A decrease in the luminescence signal is caused by cytotoxic compounds. National Center for Advancing Translational Sciences (NCATS), Rockville, MD National Institute of Health (NIH), Bethesda, Maryland
Zika-counterscreen assay protocol: 1. In a white-solid bottom, 1536-well tissue culture plate (Corning 7494), 3 uL of Vero 766 cells derived (African Green Monkey) were dispensed into columns 1, 2, and 5 - 48 using a Multidrop Combi (Thermo Fisher Scientific) at a final concentration of 1000 cells / well. Media only was dispensed in columns 3 and 4 to be used as a control (100% inhibition). 2. The assay plates were incubated overnight at 37C, 5% CO2, 95% humidity to acclimate and attach. 3. […] of compounds (in DMSO; columns 5-48) were pin transferred into the assay plates using the Kalypsis pin tool (Wako USA) equipped with a 1536-well pin heads. This yields a final concentration range of 0.001 - 77 uM. The assay plates were sealed with breathable film. 4. The assay plates were incubated for 72 hours at 37C, 5% CO2, 95% humidity. 5. After incubation, the seals were removed by Xpeel Automated Plate Seal Remover (Brooks Life Sciences) and 2.5 uL of CellTiter Glo reagent (Promega) was dispensed into the wells (columns 1 - 48, rows 1 - 32). 6. Luminescence signal was obtained via the ViewLux plate reader (Perkin Elmer) using the clear emission filter and 1x binning, 2 seconds exposure settings.
For the compound `CCC[C@@H](C)/C=C(\C)[C@H](O)[C@H](C)/C=C/CC[C@@H](O)[C@H](C)[C@H](O)[C@H](C)[C@H](O)[C@H](C)[C@H]1O[C@H]([C@H](C)C(=O)O)CC[C@@H]1C`, the Potency is 9.33 µM (active).

`CCCCCC[C@H](CCCCC[C@@H](O)C(N)=O)OC(=O)[C@@H]1CC=CN1C(=O)c1ccccc1O`: the Potency entry is “inactive”.

As to `CS/C=C/C(N)=O`, the Potency result is “inactive”.

For `O=Cc1ccc2n1C[C@@]1(OC2)O[C@H](CO)[C@@H](O)[C@@H]1O`, the Potency entry was “inactive”.

On to `C=CC(C)(C)C(=O)[C@@H](C)[C@@H]1CC[C@](C)(C=C)O1`, for which the Potency result is “inactive”.

For the compound `CO[C@H]1/C=C/CC[C@@H](S[C@@H]2O[C@H](CO)[C@@H](O)[C@H](O)[C@H]2O)CC(=O)O[C@@H](/C(C)=C/[C@H](C)C(=O)CCCC2CC(=O)NC(=O)C2)[C@@H](C)[C@@H]1O`, the Potency entry is “inactive”.

For the compound `CO[C@@H]1[C@H](O)[C@@H](C)O[C@@H](OC[C@H]2/C=C/C=C/C(=O)C(C)C[C@H](C)C(O[C@@H]3O[C@H](C)CC4(OC(=O)O[C@@H]4C)C3O)[C@@H](C)/C=C/C(=O)OC2C)[C@@H]1OC` (stereo not given in full), the Potency result is “inactive”.

For the compound `CCC1=C2CCCN3C(=O)O[C@H]([C@H]1OC(C)=O)[C@H]23`, the Potency entry is “inactive”.

For the compound `CC(=O)[C@@H]1[C@@H](O)C[C@H]2[C@]3(C)CC[C@H]4C(C)(C)CCC[C@]4(CO)[C@H]3C[C@H]3OC(=O)[C@@H]1[C@@]32C`, the Potency entry is “inactive”.

Take `OCc1ccc2ocnc2c1`: the Potency entry is “inactive”.

Regarding `C=C1C(=O)C[C@H]2C[C@@H]1[C@]2(C)CCC=C(C)C`, the Potency entry was “inactive”.

Take `CC1=CC[C@@]2(C[C@@H]1O)[C@@H](C(=O)O)CC[C@H]2C(C)C`: the Potency entry is “inactive”.

`O=C1c2c(O)cc(O)cc2O[C@@H](c2ccc(O)cc2)[C@@H]1c1c(O)cc(O)c2c(=O)cc(-c3ccc(O)c(O)c3)oc12`: the Potency result is “inactive”.

With `COc1cc(/C=C2/C(=O)N(c3ccc(O)cc3C(=O)O)[C@H](c3ccc(O)c(OC)c3)C2C(=O)Nc2ccc(O)cc2C(=O)O)ccc1O` (stereo not given in full), the Potency entry was “inactive”.

In the case of `C=CC(=C)CC[C@]1(C)[C@H]2C[C@H](OC(=O)C(C)CC)C=C3[C@H](OC(C)=O)O[C@H](OC(C)=O)[C@@]32[C@H](OC)C[C@@H]1C` (stereo not given in full), the Potency was 6.8 µM (active).

In the case of `CO[C@@H]1C[C@@H](C[C@H]2CC[C@H](C)[C@H]([C@@H](C)C(=O)O)O2)O[C@]2(O[C@](C)([C@H]3CC[C@@](C)([C@@H]4O[C@@H]([C@H]5O[C@](C)(O)[C@H](C)C[C@@H]5C)C[C@@H]4C)O3)C[C@H]2C)[C@@H]1C`, the Potency was 4.67 µM (active).

As to `C=C1/C=C\C(CCC)=C\c2csc(n2)C(C)NC(=O)C[C@@]2(CC(=O)O)CCC(=C)[C@H](C1)S2` (stereo not given in full), the Potency entry is “inactive”.

`CC(=O)NC[C@@H]1O[C@H](CC/C=C(C)/C(C)=C/C=O)[C@H](C)C[C@H]1O`: the Potency entry is “inactive”.

For the compound `Oc1ccc(C2c3c(O)cc(O)cc3[C@@H]3C(c4ccc(O)cc4)c4c(O)cc(O)cc4[C@H]23)cc1` (stereo not given in full), the Potency result was “inactive”.

`COc1ccc([C@@H]2c3cc(OC)c(OC)cc3C(=O)C(C)C2C)cc1OC` (stereo not given in full): the Potency result is “inactive”.

For `C/C1=C\CC(=O)/C=C/C=C\c2csc(n2)[C@@H](C)NC(=O)C[C@@](S)([C@@H](C)C(=O)O)CC1`, the Potency result was “inactive”.

With `CC(O)/C=C/C1(O)C(C)(C)CC(O)CC1(C)O` (stereo not given), the Potency entry was “inactive”.

Regarding `Cc1cc(O)cc2oc(C[C@H](C)O)cc(=O)c12`, the Potency result was “inactive”.

Take `C[C@@H]1C[C@H]2C[C@]3(CCCCN3C)[C@@H]3C[C@H]2[C@H](C1)N(C)C3`: the Potency entry was “inactive”.

Take `O=C1C[C@@H](c2ccc(O)c(-c3c(O)cc(O)c4c3O[C@H](c3ccc(O)cc3)CC4=O)c2)Oc2cc(O)cc(O)c21`: the Potency entry was “inactive”.

As to `C[C@@H]1O[C@@H](Oc2c(-c3ccc(O)cc3)oc3cc(O)cc(O)c3c2=O)[C@H](O)[C@H](O)[C@H]1O`, the Potency entry was “inactive”.

In the case of `CC1C(=O)C23CCC1C[C@@]21O[C@H]2C(C)(C)C=CC(=O)[C@@]23COC1=O` (stereo not given in full), the Potency result was “inactive”.

Consider `C=C(C)[C@@H]1CC[C@]2(C)CC[C@]3(C)[C@H](CC[C@@H]4[C@@]5(C)CC[C@H](O)C(C)(C)[C@@H]5CC[C@]43C)[C@@H]12`, for which the Potency result is “inactive”.

As for `C=C1[C@H]2CC[C@@]3(C=CC(=O)[C@@](C)(CCC(=O)Nc4c(O)ccc(C(=O)O)c4O)C3C2)[C@H]1O` (stereo not given in full), the Potency entry is “inactive”.

Take `COc1ccc(/C=C2\COc3cc(O)ccc3C2=O)cc1`: the Potency result is “inactive”.

In the case of `CN1CC[C@]2(c3cccc4c3N[C@@H]3N(C)CC[C@]43[C@@]34CCN(C)[C@@H]3Nc3ccccc34)c3ccccc3N[C@H]12`, the Potency was 26.3 µM (active).

For the compound `C/C(=C\[C@H](C)C(=O)CCCC1CC(=O)NC(=O)C1)[C@@H]1OC(=O)/C=C/CC/C=C/C[C@@H](O)[C@@H]1C`, the Potency entry was “inactive”.

Consider `C=C1C[C@@]23C=CC(=O)[C@@](C)(CCC(=O)Nc4c(O)ccc(C(=O)O)c4O)C2C[C@@H]1CC3O` (stereo not given in full), for which the Potency result is “inactive”.

Turning to `C/C1=C/[C@@H](C)[C@H](O)C/C=C/CC/C=C/C(=O)O[C@@H]1[C@H](C)C(=O)/C=C/CC1CC(=O)NC(=O)C1`, the Potency entry is “inactive”.

As for `C1=C2CCCN[C@@H]2[C@@H]2CCN3CCCC[C@@H]3[C@H](C1)C2`, the Potency result is “inactive”.

Regarding `C[C@@H]1C(=O)[C@]23CC[C@H]1C[C@]21O[C@H]2C(C)(C)C=CC(=O)[C@]23COC1=O`, the Potency entry was “inactive”.

Turning to `CN1CCc2cc3c(c4c2[C@H]1[C@@H](O)c1ccccc1-4)OCO3`, the Potency entry was “inactive”.

As for `Oc1ccc(/C=C2/c3cc(O)cc(O)c3C(c3ccc(O)cc3)[C@H]2c2cc(O)cc(O)c2)cc1` (stereo not given in full), the Potency result is “inactive”.

`COc1cc(O)c2c3c(c(O)cc(C)c13)C(=O)OC2`: the Potency result was “inactive”.

Consider `C[C@@]12CCC[C@@](C)(C(=O)O)[C@H]1CC[C@]13C[C@H]4C[C@H](O[C@@]4(C)C1)[C@H]32`, for which the Potency entry was “inactive”.

The values are drawn from PubChem BioAssay (NCATS).
